S2 tox: cell viability loss in ATXN counter-screen; S2 cells (HEK-293 line with an ATXN2-luciferase reporter) viability, CellTiter-Fluor protease fluorescence, 24 h; Potency, µM (titrated, usually from 56.7 µM), hits mostly cytotoxic; 400,000 compounds, 0.49% hits; AID 651635; further: nearly all actives have a fitted effect of over 40% in size
ATXN2 expr inh: inhibitors of ATXN2 expression; Potency, µM (highest dose often 57 µM), most hits filed as inhibitors; 360,000 compounds, 0.72% hits; AID 1745845; HEK-293 ATXN2-luciferase reporter, luminescence, 24 h; further: nearly all actives have a fitted effect of over 55% in size
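ATXN2-luciferase reporter cells (luciferase flanked by upstream and downstream ATXN2 gene portions) were treated 24 h at 37 °C with compounds at up to 57 uM. SteadyGlo luminescence gave expression; GF-AFC fluorescence gave viability.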
HT1080-NT tox: kills 2HG-producing HT-1080-NT fibrosarcoma cells; HT-1080-NT fibrosarcoma viability, CellTiter-Glo ATP luminescence, 48 h; Potency, µM (titrated, usually from 46.1 µM), actives largely listed as cytotoxic; 360,000 compounds, 1.6% hits; AID 686970;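 further: NT is the 2HG producing partner of a matched IDH1 knockdown line; nearly all actives have a fitted effect of over 55% in size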
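HT-1080-NT fibrosarcoma cells (2HG-overproducing), 750 cells/well in RPMI with 5% FBS, dosed after 2 h and incubated 48 h at 37C. CellTiter-Glo luminescence normalized to DMSO and no-cell wells; concentration-response curves fitted and classed.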
HepG2 viability: counter-screen for TGF-b inhibitors: cytotoxicity in HepG2 cells | HepG2 CAGA-GFP viability, ATP luminescence, 18 h | Potency, µM (series often up to 46.1 µM), actives largely listed as cytotoxic | 410,000 compounds, 0.76% hits
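CellTiter-Glo luminescence gave cytotoxicity after 18 hours at 37 degrees C. The cells were HepG2 CAGA-GFP in 1% FBS DMEM, stimulated with 500 pg/mL TGF-beta after compound addition. %Activity was normalised to no-cell wells (complete cell-killing) and DMSO (no toxicity), and curves were fitted and classified.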
HT1080 IDH1KD tx: toxicity to HT-1080 IDH1 knockdown cells (counter line) | HT-1080 IDH1 knockdown viability, ATP luminescence, 48 h | Potency, µM (titrated, usually from 46.1 µM), usual class: cytotoxic | 360,000 compounds, 2% hits | AID 686971
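Using the IDH1-knockdown HT-1080 line run in the same batch and compound series as the NT line, viability after 48 h at 37 °C was determined by CellTiter-Glo luminescence and expressed as % activity.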
TGFb inhibitor: TGF-b pathway inhibition | HepG2 CAGA-GFP TGF-b/SMAD3 reporter, GFP fluorescence, 18 h; TGF-beta stimulated, 500 pg/mL final | Potency, µM (series often up to 46.1 µM), most hits filed as inhibitors | 410,000 compounds, 1.2% hits | AID 588855; further: nearly all actives have a fitted effect of over 65% in size
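Smad-responsive CAGA-GFP expression was quantified in HEPG2 cells exposed to compounds and 500 pg/mL final TGF-beta for 18 h at 37 degrees C; unstimulated wells defined full inhibition.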
A number is an active result; . = inactive; ? = inconclusive; / = no result given; [ ] = dose if it differs, or a comment. The list is not random: actives were taken first. Their share in the collection is about 3.8%. The call rests on the fitted dose curve; in most records, active means well fitted curve in the direction sought with a large enough effect; inconclusive means small, poorly fitted or top-dose-only effect, or another doubt; inactive means no such curve, though single readings can be large; an effect the other way counts as inactive or inconclusive.

SMILES	S2 tox	ATXN2 expr inh	HT1080-NT tox	HepG2 viability	HT1080 IDH1KD tx	TGFb inhibitor
CC(C)N1C/C(=C/c2cccnc2)C(=O)/C(=C/c2cccnc2)C1	?	.	6.5µM	.	5.8µM	7.1µM
C/C(CC(=O)Nc1ccccn1)=N\NC(=O)c1ccc2ccccc2c1	.	.	.	.	.	.
C#CCOCCOCCOCCNc1nc(N2CCN(C(=O)CCCCCCCCCCNC(=O)[C@H](CCCCN)n3cc(CCO)nn3)CC2)nc(N2CCN(C(=O)CCCCCCCCCCNC(=O)[C@H](CCCN=C(N)N)n3cc(C[C@@H](C)CC)nn3)CC2)n1	18µM	20µM	?	.	?	?
CCCCCCc1cc2cc(S(=O)(=O)c3ccc(C)cc3)c(=O)oc2cc1O	/	?	.	.	.	?
COc1ccc2ccccc2c1CN1CCCC(n2cc(C(=O)N3CCCC3)nn2)C1 (stereo not drawn)	.	/	/	/	/	/
COC(=O)C1CCN(Cc2ccc3c(c2)CN(C(=O)c2cc4cc(F)ccc4[nH]2)CCO3)CC1	.	/	/	/	/	/
COc1ccc(CC(N)c2csc(NC(=O)NCc3ccccc3)n2)cc1 (stereo not drawn)	?	?	?	.	18µM	.
CCCc1cc(=O)[nH]c(SCC(=O)Nc2cc(S(=O)(=O)N3CCCCC3)ccc2C)n1	.	.	10.3µM	15.8µM	14.6µM	?
CC1=CC2=NC(=O)/C(=C\c3cc(C)n(-c4ccc(F)cc4)c3C)C(=N)N2O1	.	.	.	.	.	.
O=c1c(Br)c(N2CCCC2)cnn1-c1ccccc1	.	.	.	.	.	.
CCOc1ccc2ccccc2c1C(=O)N1CCN(c2ccccc2)CC1	?	.	?	.	7.9µM	.
O=C(NCC(=O)N1CC=C(c2ccccc2)CC1)c1ccc(OC(F)F)cc1	.	/	?	.	.	.
COc1ccc(-c2oc(NC(=O)CSc3ncn[nH]3)c(C#N)c2-c2ccc(OC)cc2)cc1	.	.	?	.	?	?
Cc1ccc(C)c(C(=O)c2ccccc2NC(=O)c2ccccn2)c1	.	.	?	.	20.6µM	.
CCN(CC)c1cc(C)c2cc(NC(=O)/C=C/c3cc(OC)c(OC)c(OC)c3)ccc2n1	/	/	/	10µM	/	16µM
COc1ccc(CC(N)c2csc(NC(=O)Nc3cc(OC)ccc3OC)n2)cc1 (stereo not drawn)	?	?	?	.	?	?
CCc1nc(N)nc(N)c1-c1ccc(NCCN)c([N+](=O)[O-])c1	?	.	/	/	/	?
O=C(/C=C/c1ccc(C(F)(F)F)cc1)OC(C(=O)NC1CC1)c1ccccc1 (stereo not drawn)	/	/	/	.	/	.
COc1ccc(OC)c(NC(=O)Nc2nc(C(N)CCc3ccccc3)cs2)c1 (stereo not drawn)	/	?	?	16µM	21µM	?
COC(=O)COc1cccc2c(=O)n(CC(=O)NCc3ccc(F)cc3)ccc12	?	.	?	.	3.7µM	.
COc1ccc(-c2oc(NC(=O)CCl)c(C#N)c2-c2ccc(OC)cc2)cc1	/	17.8µM	?	12.6µM	?	.
Cc1cccc(-c2noc(-c3cccnc3NCc3ccco3)n2)c1	.	.	/	.	/	.
COc1ccc(C)cc1NS(=O)(=O)c1ccc2c3c(cccc13)C(=O)N2	?	28.2µM	/	.	/	?
O=C(COc1ccccc1)NNc1nc2c(F)cc(F)cc2s1	.	.	.	.	.	.
COc1ccc(C(=O)NC(=S)NNC(=O)c2cnccn2)cc1	.	?	?	.	2.9µM	.
SMILES	S2 tox	ATXN2 expr inh	HT1080-NT tox	HepG2 viability	HT1080 IDH1KD tx	TGFb inhibitor
CCOc1ccc(NC(=O)C(C)Sc2nnc3cc(C)c4ccccc4n23)cc1 (stereo not drawn)	/	/	/	.	/	.
COc1ccc(-c2[nH]ncc2CN2CCN(c3ccc(F)cc3)CC2)cc1	.	/	.	.	.	?
CCc1ccc2c(Cl)c(C(=O)N/N=C/c3c[nH]c4ccccc34)sc2c1	.	.	?	.	.[9.24 µM]	?
O=C(Nc1cccnc1)c1ccc(Cl)c(S(=O)(=O)N2CCc3ccccc32)c1	.	.	.	3.5µM	.	.
Cc1ccc2c(c1)[nH]c1c(N3CCN(Cc4ccccc4)CC3)ncnc12	/	8.9µM	?	.	?	11µM
COc1cc(/C=C/c2ccc3ccccc3n2)cc(OC)c1OC	/	/	/	.	/	.
O=C1c2ccccc2C(=Cc2cccnc2)c2ccccc21	?	/	.	.	.	.
COc1ccc(N/N=C/c2c(C(=O)O)ccc3ccccc23)cc1	?	/	?	.	?	2.24µM
Cc1oc(-c2ccccc2NC(=O)C2CCC2)nc1CNC(=O)c1ccc2ccccc2c1	.	/	/	/	/	/
CCCCNc1cc(NC(C)=O)cc2cc(OC)c(OC)cc12	.	.	.	.	.	10µM
CS(=O)(=O)c1ccc(CNC(=O)C2(C(F)(F)F)CC(CCCO)CCCO2)cc1 (stereo not drawn)	.	.	1.6µM	.	5.8µM	.
Cc1ccc2[nH]c3c(N4CCN(Cc5ccccc5)CC4)ncnc3c2c1	?	?	?	7.9µM	21µM	?
COc1ccc(OC)c(C2CC(=O)c3c([nH]c(C(=O)OCc4ccc(C)cc4)c3C)C2)c1 (stereo not drawn)	/	/	/	.	/	.
Oc1ccc(Cl)cc1Nc1nc(NCC2CCCO2)c2ccccc2n1 (stereo not drawn)	?	.	/	.	/	?
Cn1c2ccccc2c(=O)c2cc(C#Cc3ccc(N)cc3)ccc21	?	.	.	.	.	?
C=CCn1c(SCc2c(C)noc2C)nc2cc(C(=O)O)ccc2c1=O	?	.	6.31µM	.	7.08µM	.
CC(=O)OCC(NC(=O)C(Cc1ccccc1)NC(=O)OC(C)(C)C)C1OC(n2cc(C)c(=O)[nH]c2=O)C(OC(C)=O)C1OC(C)=O (stereo not drawn)	/	/	/	.	/	.
COc1cc(OC)cc(C(=O)NCC(=O)N2CC=C(c3ccccc3)CC2)c1	.	.	16µM	.	13µM	.
Cc1cc(C)cc(NC(=O)CCCn2c(=O)c3cccn3c3ccccc32)c1	/	/	/	.	/	11µM
CC#CCC(C)[C@H](O)/C=C/[C@@H]1[C@H]2C/C(=C/CCCC(=O)O)C[C@H]2C[C@H]1O (stereo partly drawn)	.	/	/	/	/	/
OC(Br)C(O)C(O)N1CCCc2ccccc21 (stereo not drawn)	/	/	/	.	/	.
COc1ccc(CCN=C(N)C(C)c2ccccc2)cc1OC (stereo not drawn)	.	.	.	.	.	.
C(=N\Nc1nc(Nc2ccccc2)nc(Nc2ccccc2)n1)/c1ccncc1	.	.	.	13µM	.	?
Cc1cc(NC(=O)COC(=O)c2ccc(OC(F)(F)F)cc2)no1	.	.	.	.	.	.
NS(=O)(=O)c1cccc(NC(=O)CSc2nc3nc(-c4cccs4)cc(C(F)(F)F)c3c(=O)[nH]2)c1	.	.	.	.	.	.
O=C(Nc1nc(-c2ccccc2)cs1)c1ccccc1NS(=O)(=O)c1ccc(F)cc1	.	?	6.5µM	.	?	?
COc1cc(CNCc2cc3ccc(F)cc3nc2N2CCOCC2)cc(OC)c1OC	.	/	/	/	/	/
CCCNC(=S)Nc1ccc(Oc2ccccc2)cc1	.	.	16µM	.	14µM	.
CC(C)c1ccc(C(O)P(=O)(OC2CCCCC2)OC2CCCCC2)cc1 (stereo not drawn)	32µM	/	?	.	?	?

Screening data as filed in PubChem BioAssay.
